Compound activity deposited in PubChem BioAssay by National Center for Advancing Translational Sciences (NCATS).
In the library only some 10% were active in any assay of this set; here they are far more common.
BAZ2B block: blocks human BAZ2B. actives 4.4% (n = 360,000). Potency, µM (doses to about 114 µM), most hits filed as inhibitors. AlphaScreen BAZ2B-H3K14Ac peptide displacement; note: nearly all actives have a fitted effect of over 60% in size
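BAZ2B (50 nM) with biotin-H3(5-23)K14Ac peptide (50 nM) in PBS pH 7.4, 0.01% Tween-20, preformed 30 min, then compound 30 min at room temperature; top concentration 110uM. AlphaScreen streptavidin donor/nickel chelate acceptor beads (10 ug/mL final), 20 min dark, signal read.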
GLS inh: blocks human kidney-isoform glutaminase activity; Potency, µM (doses to about 45.5 µM), hits mostly inhibitors; GLS enzymatic activity, qHTS titration; actives 0.21% (n = 410,000); O94925
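Enzyme dispensed in phosphate buffer (45 mM, pH 8.2, 0.02% Tween-20), compounds pinned in, then 1 mM L-glutamine solution and the glutamate oxidase–HRP–Amplex Red mix added; fluorescence read immediately and again after 30 min at room temperature.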
HP1b binding inh: blocks HP1-beta chromodomain binding to methylated histone tails; P83916; AlphaScreen HP1-beta / biotin-H3K9me3 peptide binding; Potency, µM (doses to about 114 µM), hits mostly inhibitors; actives 0.56% (n = 390,000); AID 540317; note: nearly all actives have a fitted effect of over 70% in size
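HP1-beta protein (50 nM final) preincubated 30 min at room temperature with biotinylated H3(1-18)K9me3 peptide (50 nM) in PBS pH 7.4, 0.01% Tween-20, then compound added for 30 min. AlphaScreen streptavidin donor/nickel chelate acceptor beads (10 ug/mL final), 30 min dark, luminescence read.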
JMJD2A Tudor: inhibitors of human JMJD2A Tudor domain | actives 4.4% (n = 390,000) | AID 504339 | AlphaScreen JMJD2A-Tudor / H3K4me3 peptide binding | Potency, µM (series often up to 114 µM), actives largely listed as inhibitors; note: nearly all actives have a fitted effect of over 50% in size
G9a inh: G9a (human) methyltransferase inhibition. Q96KQ7. G9a H3K9 monomethylation, AlphaScreen, 2 h. AID 504332. Potency, µM (doses to about 102 µM), usual class: inhibitors. actives 8.8% (n = 350,000); note: nearly all actives have a fitted effect of over 75% in size
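Methyltransferase reactions run at room temperature for 2 h (20 nM enzyme, 500 nM biotin-H3K9 peptide, 20 uM SAM) after a 15 min compound preincubation; product detected by AlphaScreen beads and anti-H3K9me1 antibody.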
Of the large screens only hits and unclear results are named; the others gave an inactive call. Calls come from the whole dose curve; as a rule, active = well fitted curve in the direction sought with a large enough effect; inconclusive = small, poorly fitted or top-dose-only effect, or another doubt; inactive = no such curve, though single readings can be large; an effect the other way counts as inactive or inconclusive.

Cc1cccc(Cc2cnc(NC(=O)CN3C(=O)/C(=C/c4ccccc4)SC3=S)s2)c1	BAZ2B block inconclusive, HP1b binding inh inconclusive, G9a inh 40µM
CNC(=O)c1ccsc1NC(=O)c1coc2ccccc2c1=O	G9a inh 50µM
COCCNC(=S)N/N=C(\C)c1ccccc1O	BAZ2B block 10µM
Cc1ccc(-c2nnc(-c3cccc(Br)c3)o2)cc1	JMJD2A Tudor 50µM
N#Cc1c(N2C(=O)C3C4C=CC(C4)C3C2=O)sc2c1CCC2 (configuration not stated)	none
N#C/C(=C\c1ccc(O)c(O)c1)C(=O)Nc1cccc2ncccc12	BAZ2B block inconclusive, JMJD2A Tudor inconclusive, G9a inh 8.9µM
COC(=O)[C@H]1C[C@H](OC(=O)NCc2ccco2)[C@@]2(O)CN(S(=O)(=O)c3ccc(C)cc3)CC2[C@H]1C(=O)OC (some centres not stated)	none (no result: BAZ2B block, HP1b binding inh, JMJD2A Tudor, G9a inh)
Cc1ccc(C(=O)NCC(=O)OCc2c(F)cccc2Cl)cc1	none
O=C(O)c1cccc(-n2cccc2/C=C2/NC(=O)N(c3ccc(Cl)cc3)C2=O)c1	BAZ2B block 1.8µM, HP1b binding inh 1.1µM, JMJD2A Tudor 0.79µM, G9a inh 1.4µM
CC1=C(C(=O)N2CCOCC2)C(c2cccc(C)c2)NC(=S)N1 (configuration not stated)	none
Cc1cc2n(n1)SC(Nc1cc(Cl)ccc1Cl)N2 (configuration not stated)	G9a inh 7.9µM
COc1ccc(OC)c(N(CC(=O)Nc2cccnc2)S(=O)(=O)c2ccc(C)cc2)c1	G9a inh inconclusive
Cc1ccc(-c2nnc3sc(C4COc5ccccc5O4)nn23)cc1 (configuration not stated)	none
O=C1NC(=S)S/C1=C/c1ccc(N2CCOCC2)o1	BAZ2B block 20µM, HP1b binding inh 35µM, JMJD2A Tudor 40µM, G9a inh 4.5µM
O=C(NCc1cccs1)C1CCN(c2ccc(S(=O)(=O)N3CCOCC3)cc2Cl)CC1	none
Cc1nn(CCC(=O)Nc2ccccc2Br)c(=O)c2nn(-c3ccccc3)c(C)c12	none
COc1ccc(CN2CCCC(C(=O)N(C)Cc3ccccc3)C2)cc1OC (configuration not stated)	BAZ2B block inconclusive, HP1b binding inh inconclusive, JMJD2A Tudor 0.891µM, G9a inh 10µM
CCOC(=O)CSc1nsc(SCC(=O)OCC)c1C#N	none
CC(O/N=C/c1ccccc1OC(F)F)C(=O)Nc1cccc(S(=O)(=O)N2CCOCC2)c1 (configuration not stated)	none
CCON1C(=O)CN(C(=O)OC)C1c1ccc(Cl)cc1Cl (configuration not stated)	none
CC(C)CSc1nnc2c(n1)[nH]c1ccccc12	none
COc1ccc(/C=C(/NC(=O)c2ccccc2)C(=O)NCC2CCCO2)cc1 (configuration not stated)	none
CC(C)(C)N(CC#CCC(O)(c1ccccc1)c1ccccc1)CCO	BAZ2B block 79µM, JMJD2A Tudor 22µM, G9a inh 8.9µM
COc1ccc(-n2c(C)c(C(=O)O)c3cc(OC)c4ccccc4c32)cc1	G9a inh inconclusive
Cc1ccccc1/C=N\NC(=O)c1ccc(Cn2cccn2)o1	JMJD2A Tudor 56µM
c1ccc(Cc2nnc3sc(C4COc5ccccc5O4)nn23)cc1 (configuration not stated)	G9a inh 10µM
CCOCCCNC(=S)N1CCN(c2nc(-c3ccccc3)cs2)CC1	BAZ2B block 50.1µM, JMJD2A Tudor inconclusive, G9a inh inconclusive
O=C(Nc1cccc([N+](=O)[O-])c1)c1cnccn1	BAZ2B block 50.1µM, JMJD2A Tudor inconclusive
O=S(=O)(NCc1ccc(Cl)cc1)c1cccc2cccnc12	none (no result: G9a inh)
Cc1cccc(OCC(O)CN2CCN(c3ccccn3)CC2)c1C (configuration not stated)	JMJD2A Tudor 79µM, G9a inh 45µM
CCCCSCCCNC(=O)c1cn(CC)c2ccc(S(=O)(=O)N(C)C3CCCCC3)cc2c1=O	none (no result: BAZ2B block)
Cc1ccc(/C=N/Nc2nc(C)cc(C)n2)cc1	G9a inh inconclusive
CCN(CC(=O)Nc1ccc(NC(C)=O)cc1)C(=O)CSc1ncnc2sc(C)c(C)c12	JMJD2A Tudor inconclusive, G9a inh 13µM
S=C(Nc1ccc2nc(-c3ccccn3)c(-c3ccccn3)nc2c1)N1CCCCCC1	G9a inh 20µM
O=C1NC(=O)/C(=C\c2ccc(O)cc2O)S1	BAZ2B block 28µM, GLS inh inconclusive, HP1b binding inh inconclusive, JMJD2A Tudor 20µM, G9a inh 18µM
Cc1ccccc1-n1c(=O)c2ccccc2n2c(=O)[nH]nc12	none
CCC(=O)Nc1ccc2c(c1)ncn2-c1ccc(OC)cc1	none
CCCCOc1ccc(CSc2n[nH]c(C)n2)cc1	G9a inh 28µM
CCCSc1nc2cc(C)c(C)cc2n1CC(C)O (configuration not stated)	BAZ2B block inconclusive, G9a inh 11µM
CCc1ccc(CC)c(S(=O)(=O)Nc2ccc(O)c(C(=O)O)c2)c1	none
COc1ccc(C(=O)C2CCN(C(=O)c3ccc(F)cc3)CC2)cc1	none (no result: G9a inh)
O=C(c1ccc(C(=O)N2CCN(c3ccccc3F)CC2)nc1)N1CCN(c2ccccc2F)CC1	JMJD2A Tudor 79µM, G9a inh inconclusive
COc1cccc(Nc2nc(NCC3CCCO3)c3ccccc3n2)c1 (configuration not stated)	G9a inh 45µM
O=c1/c(=C\c2ccc(O)cc2)sc2nc(-c3ccccc3)c(-c3ccccc3)n12	BAZ2B block inconclusive, G9a inh inconclusive
O=C(N/N=C/c1ccc(O)cc1O)c1ccc(CN2C(=O)c3cccc4cccc2c34)cc1	G9a inh 79µM
CN(C)CCNC(=O)c1coc(=O)c(Br)c1	BAZ2B block inconclusive, JMJD2A Tudor inconclusive, G9a inh 16µM
CN(C)c1ccc(/C(=N\O)C(F)(F)F)cc1	none
O=C(CCNc1cccc(F)c1)c1cc2ccccc2o1	G9a inh 10µM
Cc1ccc(NC(=O)CSc2n[nH]c(-c3ccccn3)n2)cc1	BAZ2B block 3.98µM, JMJD2A Tudor 3.98µM
Cn1nccc1C(=O)OCC(=O)Nc1ccc(S(N)(=O)=O)cc1	none
CC1=Nc2ccc(C)cc2/C1=C/c1c(N)n2nc(CC(=O)N3CCOCC3)sc2nc1=O	G9a inh inconclusive
CC(=O)Nc1nnc(-c2c(-c3c(Cl)cccc3Cl)noc2C)o1	JMJD2A Tudor inconclusive
COc1ccccc1NNC(=O)c1cccnc1Oc1ccccc1	GLS inh inconclusive, G9a inh 7.1µM
